Screening results: PubChem BioAssay, Center for Chemical Genomics, University of Michigan
The sample as a whole holds a higher share of hits than the screen did.
Dicer inh – inhibitors of human Dicer processing of pre-microRNA; Q9UPY3; cat-ELCCA pre-miR-21 Dicer processing, chemiluminescence; active compounds read high; z-score at 25 µM; 6% of 47,000 active; AID 1347074; in the data active = z-score above about 3, passing the limit was not always enough;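 also: higher signal means more uncleaved substrate so more Dicer inhibition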
Large screens that a line does not name were inactive.

CCOc1ccsc1-c1nnc(-c2ccc(Cl)cc2)o1	none
CCNc1nc2[nH]c(=O)cc(O)c2s1	none
O=C(c1ccncc1)N1CCN(Cc2ccc3c(c2)OCO3)CC1	none
CC(C)c1c(O)nc(SCCN2CCOCC2)[nH]c1=O	none
O=C(OCc1ccccn1)c1ccc(COc2ccc3ccccc3c2)o1	Dicer inh 3
COc1ccc(N(C(=O)c2ccco2)S(=O)(=O)c2ccc3c(c2)n(C)c(=O)n3C)cc1	none
N#CC(C#N)C(CC(=O)c1ccccc1)c1ccccc1 (stereo unspecified)	Dicer inh 4.2
O=C(CSc1nc2ccccc2nc1N1CCCC1)N1CCN(C2CCCCC2)CC1	Dicer inh 3
Cc1ccc(-c2cnc3c(-c4ccccc4)cnn3c2N)cc1	none
CCCCCOC(=O)C1=C(C)NC2=C(C(=O)CCC2)C1c1ccccc1OCCC (stereo unspecified)	none
O=C(c1cc2n(n1)C(C(F)(F)F)CC(c1ccc(Cl)cc1)N2)N1CCCCC1 (stereo unspecified)	none
CN(n1cnc2ccsc2c1=O)S(=O)(=O)c1cc(C(F)(F)F)cc(C(F)(F)F)c1	none
COC(=O)C1=C(C(=O)OC)SC(=C2C(=S)C(C)(C)Nc3ccc(OC)cc32)S1	none
Cc1ccc2[nH]c(=O)c(-c3ccccc3)c(O)c2c1	none
CCOc1cc(C2C(C(=O)OCCSCC)=C(C)NC3=C2C(=O)CCC3)ccc1O (stereo unspecified)	none
COc1ccc(/C=C/c2nc3ccccc3n2C)cc1	none
CCCc1cc(N2CCN(CCO)CC2)n2c(nc3ccccc32)c1C#N	none
CCOC(=O)c1cc2c(NC(=O)c3cccc(C(F)(F)F)c3)c(C(=O)OCC)sc2nc1C(F)(F)F	none
COc1cc(C2c3c(oc4ccccc4c3=O)C(=O)N2Cc2ccccc2Cl)ccc1O (stereo unspecified)	Dicer inh 3.21
COc1ccc(OC(=O)c2cc3ccccc3o2)cc1	Dicer inh 4.74
CSc1nc2cc(C)nn2c(N)c1C#N	none
CSC1=NCCN1CC(=O)c1ccc(C)cc1	none
CC1(C)CC(=O)C2=C(C1)c1c(ccc3ccccc13)NC2c1ccccc1 (stereo unspecified)	none
CCc1ccccc1NC(c1ccccn1)c1ccc2cccnc2c1O (stereo unspecified)	Dicer inh 8
CC(=O)OCCOCn1cnc2c(=O)[nH]c(N)nc21	none
CCOC(=O)C1=C(C)N2CCCN=C2S1	Dicer inh 3.3
CCCCCCCSc1nnc(-c2ccccc2N)c(=O)[nH]1	none
O=[N+]([O-])c1ccc(Oc2ccc(Cl)cc2)cc1C(F)(F)F	none
Cc1ccc(-c2cn3c4ccccc4nc3n2CCCN2CCCCC2)cc1	none
CCCCCCCC1CCC/C1=N/OC(=O)c1ccc([N+](=O)[O-])cc1 (stereo unspecified)	none
CCN(CC)CC(O)Cn1c2ccc(Br)cc2c2cc(Br)cc(Br)c21 (stereo unspecified)	none
Cc1ccc2c(C)nc(NC3=NCN(Cc4ccccc4)CN3)nc2c1	none
CCOc1ccc2c(c1)CN(Cc1ccc(Cl)cc1)CO2	none
O=C(O)c1nn(-c2ccc(Cl)cc2Cl)c(=O)cc1O	none
CN(C)c1ccc(C2Nc3ccccc3NC3=C2C(=O)CC(c2cccs2)C3)cc1 (stereo unspecified)	none
CCOc1ccc(C2c3c(oc4ccc(F)cc4c3=O)C(=O)N2CC2CCCO2)cc1 (stereo unspecified)	none
COc1ccc(CNCc2cc(OC)ccc2OC)cc1	none
COc1ccc(O)c(C2=NN3C(C2)c2cccc(OC)c2OC3c2ccc(O)c(OC)c2)c1 (stereo unspecified)	none
FC(F)(F)c1ccnc(N/N=C/c2ccc(Cl)cc2Cl)n1	none
CCCC(=O)n1c(=O)oc2cc(Br)ccc21	Dicer inh 4
Clc1ccccc1CNc1nc2ccccc2n1CCN1CCOCC1	Dicer inh 6.5
COc1ccc(C2Oc3ccccc3C3CC(c4ccccc4O)=NN32)cc1O (stereo unspecified)	none
CCN(CC)CC#CC(O)(c1ccccc1)c1ccccc1	none
COc1ccc(C2C(C#N)=C(N)OC3=C2C(=O)CC(C)(C)C3)cc1OCc1ccccc1 (stereo unspecified)	Dicer inh 3.02
OCC(CO)(CO)NC(=S)Nc1ccc(F)c(Cl)c1	none
CCOC(=O)CSc1nc2sc3c(c2c(=O)n1-c1ccccc1)CCN(C)C3	none
Brc1ccc(-c2csc(Nc3ccncc3)n2)cc1	none
O=C(N/C(=N\N=C1CCCCC1)SCc1ccccc1)Nc1ccccc1	none
COC(=O)CSc1n[nH]c(=O)[nH]c1=O	none
O=C(O)C1CCN(c2ccc(C(F)(F)F)cn2)CC1	none
Cc1sc2c(c1C)C(=O)/C(=C\Nc1ncccn1)S(=O)(=O)N2C	none
O=C1C2C(c3ccccc3)OC3(C(=O)c4ccccc4C3=O)C2C(=O)N1Cc1ccc(Cl)cc1 (stereo unspecified)	none
CCCCCc1ccc(S(=O)(=O)Nc2nc(CC(=O)OCC)cs2)cc1	none
O=[N+]([O-])c1ccc(-c2ncc3ccccn23)cc1	none
O=C(Nc1ccccc1SCc1cc([N+](=O)[O-])cc2c1OCOC2)c1ccc(Cl)cc1	none
O=C(c1cccnc1)N(c1ccc2oc(=O)sc2c1)S(=O)(=O)c1cccs1	Dicer inh 6.1
Cc1cc(C(=O)N/N=C/c2coc3ccccc3c2=O)ccc1[N+](=O)[O-]	none
O=S(=O)(Nc1cccc(-c2cn3ccccc3n2)c1)c1ccc(F)cc1	none
C=CCN(c1nc(C)c(Br)c(OC)n1)S(=O)(=O)c1ccc(C)cc1	Dicer inh 3.62
Cn1c(=O)c2cc3cc(Cl)c(Cl)cc3nc2n(C)c1=O	none
COc1cc2ccccc2cc1C(=O)Oc1cccc2ccc(C)nc12	none
c1cc2c(cc1-c1nc3sc(-c4ccc5c(c4)OCO5)nc3s1)OCO2	none
COc1ccc(OC)c(Sc2ccc(Cl)cc2[N+](=O)[O-])c1	none
Cc1ccc(S(=O)(=O)n2nc(-c3ccc(Cl)cc3)nc2N)cc1	Dicer inh 3.18
Cc1cc(C)cc(NC(=O)Nc2cc(C(C)(C)C)nn2C)c1	none
O=C(c1cccc(Cl)c1)N(Cc1cccs1)C1CCS(=O)(=O)C1 (stereo unspecified)	none
CCOC(=O)C(=CNc1ccn(C)n1)C(=O)OCC	none
C=CCNC(=S)NNC(=O)c1sc2nc(C)cc(C)c2c1N	Dicer inh 4.2
O=C(Nc1ccc(-c2nc3ncccc3o2)cc1)c1ccc([N+](=O)[O-])o1	none
O=C(N/N=C\c1c(Cl)cccc1Cl)c1nc(CS(=O)(=O)c2ccc(Cl)cc2)no1	none
CCOC(=O)c1cnn(-c2ccccc2)c1NC(=O)Nc1ccccc1	Dicer inh 4.13
Cc1ccc(C(=O)Nc2nc(-c3ccc(C)c(Cl)c3)c(C)s2)cc1	none
O=C(Nc1nc2c(s1)Cc1ccccc1-2)c1ccc(F)c(Cl)c1	none
S=C(NCc1cccs1)NNc1c(Cl)cncc1Cl	none
CN(C)c1ccc(C2C3C(=O)N(Cc4ccccc4)C(=O)C3ON2c2ccccc2)cc1 (stereo unspecified)	Dicer inh 3.29
CN1c2ccccc2C(=O)/C(=N\Nc2ccccc2F)S1(=O)=O	none
